In PubChem BioAssay (EPA / NIEHS) one finds AC50 and outcome data, which are given here for 24 compounds.

For orientation: AC50 means the midpoint of the concentration-response curve, whichever way the signal moves.

Inconclusive results are not listed. Calls of active or inactive are those of the source. Rule for the calls: active = hit-call score of the fitted dose curve at least 0.9, where 1 is the maximum; inconclusive = response in the unintended direction; inactive = score below 0.9.

The nature of the test: STM_H9_NormalizedViability: Cytotoxicity Assessment at 120 hours in the Stemina devTOX quickPredict H9 human embryonic stem cell (hESC)-based Assay (AID 2283784). Here is the method: STM_H9_viability utilizes undifferentiated H9 cells to measure cell viability.STM_H9_NormalizedViability is a component calculated in the STM_H9_viability assay. It measures cell viability using background corrected relative fluorescence units (RFU) value from the CellTiterFluor Assay normalized to the value of the 0.1% DMSO neutral control treatment (by 96-well plate)Data from the assay component STM_H9_Viability was analyzed at the assay endpoint STM_H9_Viability_Norm in the positive analysis fitting direction relative to DMSO as the negative control and baseline of activity. Using a type of viability reporter, loss-of-signal activity can be used to understand viability.
H9 hESCs maintained in a pluripotent state were exposed to test compound for 72h with chemical replenishment with media replacement every 24h. Cell-conditioned media from the final 24-h treatment period was collected for analysis of the targeted biomarker, and cell viability of the corresponding cell layer was assessed. The chemical library was tested in blinded fashion. Each test plate included 1uM Methotrexate (MTX; Selleck Chemicals, Houston, Texas) as a positive reference, 5 nM MTX as a negative reference, 0.1% DMSO as the neutral (vehicle) control, and sample-level media blanks.H9 cell-conditioned media from the final 24-h treatment period was collected for analysis of the targeted biomarker and cell viability was measured from the corresponding cell layer. Cell viability was measured using the CellTiter-Fluor assay (Promega, Madison, Wisconsin) based on proteolytic cleavage of a substrate to fluorescent signal proportional to the number of living cells. The cell viability Relative Fluorescence Unit (RFU) was background corrected and normalized to mean RFU of the neutral control (0.1% DMSO). The collected H9-cell-conditioned media samples were processed for targeted biomarker analysis as described (Palmer et al., 2013). Briefly, spent media samples were deproteinized (40% acetonitrile) and processed for UPLC-HRMS. Data acquisition was performed using 4 separate UPLC-HRMS systems, consisting of an Agilent 1290 Infinity LC system (Agilent Technologies) interfaced with an Agilent high-resolution mass spectrometer (models G6520A, G6520B, G6530A, and G6224A). A Waters Acquity UPLC BEH Amide column (2.1mm x 50mm, 1.7lm particle size; Waters, Milford, Massachusetts) maintained at 40C was applied for separation of metabolites using a 6.5min solvent gradient with 0.1% formic acid in water and 0.1% formic acid in acetonitrile (1.0ml/min flow rate). Data were acquired using MassHunter Acquisition software (version B 04.00, Agilent Technologies). The extracted ion chromatogram (EIC) areas for ORN, CYSS, and their respective spike-in C13-standards were determined using the Agilent MassHunter Quantitative Analysis software, version B.05.00 or newer (Agilent Technologies), and data were normalized as described in Palmer et al. (2017).
For `COc1ccc2cc(S(=O)(=O)N[C@H](CC(=O)N[C@H](Cc3ccc(CN4[C@H](C)CCC[C@@H]4C)cc3)C(=O)N(C)C(C)C)c3ccc4c(c3)OCO4)ccc2c1`, the half-maximal activity concentration (AC50) is 18.9 µM (active).
For `CN1C(=O)N(c2ccccc2Br)Cc2cnc(Nc3ccc4c(c3)OCC(CO)O4)nc21` (centres undefined), the concentration at half-maximal activity (AC50) is 1.81 µM (active).
Turning to `CCCCCCCCN(C)CCCCCCCC`, the result was inactive.
The same measure, in the same setting: in the case of `Clc1cc(Cl)c2c(c1)N=C1CCCCCN1C2` it was “inactive”.
For `NC(=O)c1nc(-c2cccc(-c3cc(F)ccc3OCC(F)(F)C(F)(F)F)c2)n[nH]1`, the AC50 is 0.683 µM (active).
For `CO[C@H]1/C=C/O[C@@]2(C)Oc3c(C)c(O)c4c(O)c(c(/C=N/N5CCN(C)CC5)c(O)c4c3C2=O)NC(=O)/C(C)=C\C=C\[C@H](C)[C@H](O)[C@@H](C)[C@@H](O)[C@@H](C)[C@H](OC(C)=O)[C@@H]1C`, the result was inactive.
As for `OCCO`, the outcome was inactive.
`CN(C)c1ccc(C(=C2C=CC(=[N+](C)C)C=C2)c2ccc(N(C)C)cc2)cc1`: the half-maximal activity concentration (AC50) was 0.767 µM (active).
The same measure, in the same setting: in the case of `COc1cc(C(=O)NC2CCN(C)CC2)ccc1Nc1ncc2c(n1)N(C1CCCC1)CC(F)(F)C(=O)N2C` it was 0.0449 µM (active).
In the case of `CC(=O)N1CCN(c2ccc(OC[C@H]3CO[C@](Cn4ccnc4)(c4ccc(Cl)cc4Cl)O3)cc2)CC1`, the result was inactive.
Consider `CC(C)(c1cc(Br)c(O)c(Br)c1)c1cc(Br)c(O)c(Br)c1`, for which the result was inactive.
Still for that read-out and setting: with `O=C(Nc1ccc(Cl)cc1)Nc1ccc(Cl)c(Cl)c1` the entry was “inactive”.
Same read-out and setting: in the case of `Cc1c2ccccc2c(C)c2c1ccc1ccccc12` it was “inactive”.
`CCCCCCCCOC(=O)c1cc(O)c(O)c(O)c1`: the concentration at half-maximal activity (AC50) was 2.44 µM (active).
For `CC(C)(C)c1cc(/C=C2\SC(N)=NC2=O)cc(C(C)(C)C)c1O`, the outcome was inactive.
Regarding `CN1C(=O)CC[C@H]1c1cccnc1`, the outcome was inactive.
The same measure, in the same setting: in the case of `CCCCOC(=O)c1ccc(O)cc1` it was “inactive”.
Regarding `CN(C[C@@H](CC[N+]12CCC(C3CCCCC3)(CC1)CC2)c1ccc(Cl)c(Cl)c1)C(=O)c1cc(C(F)(F)F)cc(C(F)(F)F)c1`, the AC50 was 16.4 µM (active).
As for `CCCCCCCCCCCC[N+](C)(C)C`, the AC50 is 8.63 µM (active).
Same read-out and setting: with `CN(C)C(=O)C1(N2CCCCC2)CCN(CC[C@@]2(c3ccc(Cl)c(Cl)c3)CN(C(=O)c3ccccc3)CCO2)CC1` the figure was 9.2 µM (active).
Take `CCOC(=O)O[C@H](C)OC(=O)c1ccc2c(c1)cc(C(=O)NC1CCN(C(C)C)CC1)n2Cc1cc(-c2ccc(Cl)s2)on1`: the outcome was inactive.
On to `O=c1c(-c2ccc(O)cc2)coc2cc(O)cc(O)c12`, for which the concentration at half-maximal activity (AC50) was 83.2 µM (active).
Take `COc1cccc([C@H](O)C2CCN(CCc3ccc(F)cc3)CC2)c1OC`: the outcome was inactive.
In the case of `Cc1cn([C@H]2C[C@H](N=[N+]=[N-])[C@@H](CO)O2)c(=O)[nH]c1=O`, the result was inactive.
